Assay outcomes deposited in PubChem by NMMLSC.
Sampled rows, rich in hits. Any-hit rate of the full collection: about 1.2%.
RGS4-Gao reg – modulates binding of RGS4 to human Galphao | Multiplexed bead flow cytometry; actives lie on both sides | binding response (% of control), % at 10 µM | 0.33% of 220,000 active | AID 1415; in the data active = binding response below about 49% or above about 150%; inactive = in between;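 note: fluorescent Galphao activated with aluminum fluoride binding bead-coupled RGS4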
Target sequence (P09471 whole entry, looked up): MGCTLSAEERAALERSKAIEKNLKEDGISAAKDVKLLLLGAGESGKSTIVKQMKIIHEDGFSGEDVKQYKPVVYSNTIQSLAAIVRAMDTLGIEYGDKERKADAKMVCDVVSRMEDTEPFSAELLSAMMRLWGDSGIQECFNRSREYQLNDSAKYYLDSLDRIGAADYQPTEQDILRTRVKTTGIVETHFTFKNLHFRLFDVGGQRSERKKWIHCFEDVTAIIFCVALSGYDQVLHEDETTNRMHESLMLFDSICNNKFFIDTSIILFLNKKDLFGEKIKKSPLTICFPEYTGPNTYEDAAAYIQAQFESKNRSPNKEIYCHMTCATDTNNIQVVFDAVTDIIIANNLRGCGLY
RGS7-Gao – regulators of human RGS7-Galphao interaction. Multiplexed bead flow cytometry, RGS7-Galphao binding; actives lie on both sides. binding response (% of control), % at 10 µM. 0.35% of 220,000 active; in the data active = binding response below about 49% or above about 150%; inconclusive = no clear call, values can overlap the other calls; inactive = in between;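 note: fluorescent Galphao held in activated GDP-AlF4 state binding bead-coupled RGS7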
Avidin bead fluor – compound fluoresces at 488/530 nm on avidin beads | compound fluorescence 488/530 nm, flow cytometry; hits give high values | fluorescence (KMESF) at 10 µM | 0.38% of 220,000 active; in the data active = fluorescence above about 47
RGS8-Gao – regulators of human RGS8-Galphao interaction; 0.34% of 220,000 active; multiplexed bead flow cytometry, RGS8-Galphao binding; actives lie on both sides; P09471; response (percent of control binding), % at 10 µM; AID 1423; in the data active = response below about 60% or above about 140%; inactive = in between;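 note: Galphao activated as the GDP aluminium fluoride complex binding bead-coupled RGS8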
GSH fluor – GSH bead compound fluorescence profile; GSH beads flow cytometry, compound fluorescence 488/530 nm; hits give high values; fluorescence (KMESF) at 10 µM; 0.25% of 190,000 active; AID 1776; in the data active = fluorescence above about 89;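 note: glutathione beads carrying GST-tagged Bcl family fusion proteins plus one bare bead set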
RGS16-Gao – RGS16-Galphao interaction regulator (human). AID 1441. binding response (% of control), % at 10 µM. bead-based flow cytometry RGS16-Galphao binding, fluorescence; actives lie on both sides. 0.38% of 220,000 active. O15492+P09471;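 note: Galphao activated by GDP with aluminum fluoride before binding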
RGS-Gao – RGS4-Galphao interaction regulator (human); shares compounds with RGS16-Gao; multiplexed bead flow cytometry, RGS–Galpha-o binding; RGS4–Galpha-o binding response, % at 10 µM; 99% of 1,600 active; AID 1504;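 note: fluorescently labeled Galpha-o bound to GDP with aluminium fluoride binding biotinylated RGS beads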
Target sequence (P09471 whole entry, looked up): as above
Target sequence (P49798 whole entry, looked up): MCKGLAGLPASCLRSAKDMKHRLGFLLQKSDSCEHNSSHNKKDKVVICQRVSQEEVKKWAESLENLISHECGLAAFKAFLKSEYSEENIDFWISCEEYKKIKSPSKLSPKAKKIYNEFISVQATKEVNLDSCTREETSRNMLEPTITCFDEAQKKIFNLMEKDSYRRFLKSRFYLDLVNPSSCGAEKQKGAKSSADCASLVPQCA
Biotin-avidin – interferes with biotinylated probe binding to avidin beads | shares compounds with RGS16-Gao | inhibition, % at 10 µM | 1,700 tested, under 10 active | streptavidin beads, fluorescein-biotin binding, flow cytometry;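 active = inhibition above 50%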;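 note: median green fluorescence of gated singlet beads compared with DMSO control wells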
RGS8-Gao single – confirmation of regulators of human RGS8-Galphao interaction. binding response (% of control), % at 10 µM. bead-based flow cytometry RGS8-Galphao binding, fluorescence; actives lie on both sides. AID 1836. 3% of 1,700 active. shares compounds with RGS16-Gao; in the data active = binding response below about 72% or above about 130%; inactive = in between;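 note: Galphao activated as GDP AlF4 complex before binding bead RGS8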
RGS7-Gao single – RGS7-Galphao interaction regulation, single point confirmation; bead-based flow cytometry RGS7-Galphao binding; actives lie on both sides; response (percent of control binding), % at 10 µM; shares compounds with RGS16-Gao; 7.8% of 1,700 active; in the data active = response below about 75% or above about 130%; inactive = in between;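 note: fluorescent Galphao activated with GDP and aluminum fluoride binding bead-coupled RGS7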
RGS16-Gao conf – confirmation of regulators of human RGS16-Galphao interaction | bead-based flow cytometry, RGS16-Galphao binding; actives lie on both sides | response (% of control binding), % at 10 µM | shares compounds with RGS16-Gao | 4% of 1,700 active; in the data active = response below about 74% or above about 130%; inactive = in between;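 note: Galphao activated as the GDP aluminium fluoride complex binding bead-coupled RGS16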
RGS4-Gao confirm – confirmation of regulators of human RGS4-Galphao interaction; shares compounds with RGS16-Gao; RGS4-Galphao binding, multiplexed bead flow cytometry; actives lie on both sides; binding response (% of control), % at 10 µM; 4% of 1,700 active; AID 1840; in the data active = binding response below about 74% or above about 130%; inactive = in between
RGS19-Gao conf – RGS19-Galphao interaction regulation, single point confirmation; AID 1841; 5% of 1,700 active; shares compounds with RGS16-Gao; bead-based flow cytometry RGS19-Galphao binding; actives lie on both sides; response (percent of control binding), % at 10 µM; in the data active = response below about 50% or above about 160%; inactive = in between
A number is an active result; i = inactive; ? = inconclusive; nt = no result given; [ ] = dose if it differs, or a comment. Unless noted, the rule behind the calls is not given here.

SMILES	RGS4-Gao reg	RGS7-Gao	Avidin bead fluor	RGS8-Gao	GSH fluor	RGS16-Gao	Biotin-avidin	RGS8-Gao single	RGS7-Gao single	RGS16-Gao conf	RGS4-Gao confirm	RGS19-Gao conf	others
CCCn1nnc(NC(=O)c2cccc(OCC)c2)n1	i	i	i	i	i	i	nt	nt	nt	nt	nt	nt
CCOc1ccc(S(=O)(=O)N/N=C(\C)Cc2ccc(OC)cc2)cc1	i	?	i	i	i	i	nt	nt	nt	nt	nt	nt
CCOC(=O)CSc1nc2ccccc2c(=O)n1CC1CCCO1 (stereo unspecified)	i	i	i	56.6	i	i	i	i	i	i	i	i	RGS-Gao=70.8
CC1=CC2=NC(=O)/C(=C\c3ccc(-c4ccc(Cl)cc4)o3)C(=N)N2O1	153[activator]	167[activator]	208	i	i	i	i	i	i	i	i	236[activator]
CCCCOC(=O)c1ccc(NC(=O)c2ccccc2OC)cc1	i	i	i	i	i	18.5	i	i	i	i	i	i	RGS-Gao=77.4
O=C(c1cc2c(F)cccc2s1)N1CCCC1	i	?	i	i	i	i	nt	nt	nt	nt	nt	nt
Cc1ccc(-c2cc(C(=O)N3CCCc4ccccc43)c3ccccc3n2)cc1	i	i	i	i	i	i	nt	nt	nt	nt	nt	nt
CCCCCCc1cc2cc(-c3nnc(-c4ccccc4O)o3)c(=O)oc2cc1O	i	i	i	i	i	i	nt	nt	nt	nt	nt	nt
COc1ccc(C(=O)NCc2nnc(SCC(=O)Nc3nc4ccccc4s3)o2)cc1OC	i	i	i	i	i	i	nt	nt	nt	nt	nt	nt
Cc1ccc(NC(=O)/C(=C\c2cccnc2)NC(=O)c2ccco2)cc1	i	i	i	i	i	i	nt	nt	nt	nt	nt	nt
Cn1c(COc2ccccc2)nnc1SCC(=O)Nc1ccc(S(N)(=O)=O)cc1	nt	nt	nt	nt	i	nt	i	i	i	i	i	i
CNc1nc(-c2ccc3c(c2)CCN3C(=O)c2ccccc2C)cs1	i	i	i	59.5	i	i	i	i	i	i	i	i	RGS-Gao=83.8
CN(Cc1cc(-c2ccccc2)on1)C(=O)c1cc(COc2c(F)cccc2F)on1	i	i	i	i	i	i	nt	nt	nt	nt	nt	nt
Cc1n[nH]c(=S)n1/N=C/c1ccccc1OCc1ccc(Cl)cc1Cl	i	i	i	i	i	15	i	i	i	i	i	i	RGS-Gao=92
O=C(Nc1cccc2ncccc12)c1ccc(Br)c([N+](=O)[O-])c1	i	i	i	150[activator]	i	i	i	i	i	i	i	i	RGS-Gao=120
COc1ccccc1C(=O)NCCc1c(C)[nH]c2c(C)ccc(F)c12	i	i	i	i	i	i	nt	nt	nt	nt	nt	nt
Cc1cccc2cc(COC(=O)c3ccccn3)c(=O)[nH]c12	i	i	i	i	i	-25.0	i	i	i	i	i	i	RGS-Gao=69.3
Cn1ncc([N+](=O)[O-])c1C(=O)Nc1ccc(-c2nc3ccccc3o2)cc1	i	i	i	i	i	i	nt	nt	nt	nt	nt	nt
COC(=O)c1cc(C(=O)Nc2ccc(C)cn2)cc([N+](=O)[O-])c1	nt	nt	nt	nt	i	nt	i	i	74.6	i	i	i
CC1=CC(C)(C)Nc2ccccc21	i	i	i	i	i	13	i	i	i	i	i	i	RGS-Gao=77
O=c1cc(CN2CCC3(CC2)OCCO3)c2c(ccc3ccccc32)o1	i	i	i	i	i	i	nt	nt	nt	nt	nt	nt
CC(C)Cn1c(N)c(C(=O)COC(=O)c2ccc([N+](=O)[O-])o2)c(=O)n(C)c1=O	i	i	i	i	i	i	nt	nt	nt	nt	nt	nt
CC1(C)NC(=O)N(CC(=O)Nc2nc(-c3ccc(F)cc3)cs2)C1=O	i	216[activator]	195	i	i	i	i	i	69	i	i	49	RGS-Gao=133
CCCCOC(=O)C(NC(=O)c1ccccc1)=C(C)C	-35.7	-15.8	nt	5.2	i	-33.0	i	i	i	i	i	i
COc1ccc(-n2nc(C(=O)NCC(=O)Nc3ccccn3)c3ccccc3c2=O)cc1Cl	167[activator]	i	i	i	i	i	i	i	i	i	i	i
SMILES	RGS4-Gao reg	RGS7-Gao	Avidin bead fluor	RGS8-Gao	GSH fluor	RGS16-Gao	Biotin-avidin	RGS8-Gao single	RGS7-Gao single	RGS16-Gao conf	RGS4-Gao confirm	RGS19-Gao conf	others
CC(=O)c1cccc(NC(=O)NCc2cccnc2)c1	nt	nt	nt	nt	i	nt	i	i	i	i	i	i
COc1ccc(N2CCN(C(c3cc(OC)ccc3OC)c3nnnn3CC3CCCO3)CC2)cc1 (stereo unspecified)	i	i	i	i	i	i	nt	nt	nt	nt	nt	nt
COc1ccc(C(CCNCc2ccc(OC(C)C)cc2)C(C)C)cc1 (stereo unspecified)	-9.6	?	i	8.9	nt	-5.3	i	i	i	i	i	i
CCOP(=O)(OCC)C(C)(C)NC(=O)c1cc([N+](=O)[O-])cc([N+](=O)[O-])c1	nt	nt	nt	nt	i	nt	i	i	i	i	i	i
O=C(Nc1cccc2ncccc12)c1cccnc1	nt	nt	nt	nt	i	nt	i	i	i	i	i	i
COc1ccccc1-n1c(SCC(N)=O)nnc1-c1ccc(S(=O)(=O)N2CCCCC2)cc1	i	i	i	i	i	i	nt	nt	nt	nt	nt	nt
CCC(=O)N1CCc2cc(S(=O)(=O)NC(Cc3ccccc3)C(=O)NC3CCCCC3)ccc21 (stereo unspecified)	i	i	i	i	i	i	nt	nt	nt	nt	nt	nt
CCOC(=O)c1ccc(NC(=O)CSc2nnc(Cn3c(=O)sc4ccccc43)n2C)cc1	i	173[activator]	89	i	i	i	i	i	i	i	i	i	RGS-Gao=109
COc1ccccc1NC(=O)CN1C(=O)NC2(CCCCCCC2)C1=O	i	i	i	i	i	i	nt	nt	nt	nt	nt	nt
COC(=O)c1sccc1NC(=O)COc1ccc(F)cc1Cl	i	i	i	i	i	i	nt	nt	nt	nt	nt	nt
COc1ccc(C(=S)N2CCOCC2)cc1OC(=O)c1cc([N+](=O)[O-])c(C)c([N+](=O)[O-])c1	i	i	i	i	i	i	nt	nt	nt	nt	nt	nt
CCSc1nnc(NC(=O)C(C)(C(F)(F)F)C(F)(F)F)s1	i	i	i	i	i	287.6[activator]	i	i	i	i	i	i	RGS-Gao=112.4
CN(C)S(=O)(=O)c1cccc(-n2sc3ccccc3c2=O)c1	i	?	i	55	i	17	nt	nt	nt	nt	nt	nt	RGS-Gao=93
